The structures appear in SMILES notation. Hit rate of the full screen: of about 370,000 compounds, about 3,300 (0.89%) were called active. The list comes from a sample in which actives are over-represented; it also holds similar structures and randomly drawn compounds. Unmarked numbers belong to inactive results.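 Rule for the calls: active = activation above the mean of all tested compounds plus 3 SD, computed per campaign excluding outliers beyond control limits (cut at about 13% in these data); inactive = the rest.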

In the assay the target is Kallikrein-7 (Homo sapiens) (UniProt P49862). The experiment in a line: activation of human kallikrein-7 proenzyme – biochemical, fluorescence intensity, primary screen (AID 652039). Particulars: purified proKLK7, EDANS-DABCYL substrate fluorescence; at 7 µM; hits give high values; 100% is mature enzyme control, 0% vehicle.
Kallikrein-7 (Homo sapiens), sequence (P49862 whole entry, looked up): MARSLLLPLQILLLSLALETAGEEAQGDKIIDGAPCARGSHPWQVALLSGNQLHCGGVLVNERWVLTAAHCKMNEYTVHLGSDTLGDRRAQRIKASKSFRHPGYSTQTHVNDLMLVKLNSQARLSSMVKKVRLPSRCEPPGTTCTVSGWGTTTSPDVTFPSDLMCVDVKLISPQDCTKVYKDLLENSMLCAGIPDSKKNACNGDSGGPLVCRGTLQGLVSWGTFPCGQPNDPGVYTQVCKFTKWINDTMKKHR
Turning to `CCCCNC(=O)CCn1c(=O)c2ccccc2n(Cc2cc(C)ccc2C)c1=O`, the activation was -0.3%.
Regarding `COC(=O)C[C@@H]1CC[C@@H]2[C@@H](COc3ccc(NC(=O)Nc4ccc(F)c(F)c4)cc3C(=O)N2C)O1`, the activation was 0.06%.
On to `O=C(CCS(=O)(=O)c1ccccc1)Nc1ccc(Cl)c(Cl)c1`, for which the activation was 0.23%.
Turning to `CCC(C)(C)NC(=O)C(c1ccccn1)N(C(=O)c1csnn1)c1ccccc1` (stereo not given), the activation was 0.19%.
As to `CC(=O)OCCN1CCCC12CCC(c1ccccc1)CC2` (stereo not given), the activation was -0.5%.
The same measure for `CCOC(=O)c1c(NC(=S)Nc2ccccc2)sc2c1CCN(C)C2`: 33.8% (active); for `Cc1cc(C)c(C#N)c(SCC(=O)NN2CC(=O)N(c3ccccc3F)CC2=O)n1`: 68.7% (active); for `COC(=O)C1CN(CC(C)C)CCS(=O)(=O)N1Cc1ccc(F)cc1` (stereo not given): 0.05%.
For the compound `CCCCNC(=O)C[C@@H]1C(=O)N(CCc2ccc(Cl)cc2)C2=CCCC[C@]21C(=O)OCC`, the activation was 0.21%.
As for `C=CCN1[C@@H](Cc2ccccc2)COc2cccc(N3CCSCC3)c2S1(=O)=O`, the activation is 0.85%.
The same measure for `CCc1c(C)nc2c(OC)cccc2c1Cl`: 0.96%.
The figure for `Cc1ccc(-c2c(N)nc3ncccn23)cc1` is 1.47%.
The figure for `O=C(c1ccccc1)c1ccc(-c2ccccc2C(=O)NC2CCCCN(Cc3ccc(Cl)cc3)C2=O)cc1` (stereo not given) is -0.04%; for `O=C(NC1CCC1)c1ccc(C#CC2CC2)cn1` it is 0.73%.
As to `CCOC(=O)[C@]12CCCCC/C=C\1N(Cc1ccc(OC)cc1)C(=O)[C@H]2CC(=O)N1CCOCC1`, the activation is 0.31%.
The figure for `CCN(CC)CCCNC(=O)c1cc2c(=O)[nH]c3ccc(C)cc3c2s1` is 23.3% (active); for `CN1C(C(=O)NCc2ccco2)CC2Cn3c(nc4ccccc43)C21` (stereo not given) it is 0.06%.
The same measure for `Cc1cccc(C(=O)Nc2c(-c3ccc(F)cc3)nc3ncccn23)c1`: 8.91%.
For the compound `COC(=O)C1=NN(c2ccccc2)C2C(=O)N(c3ccccc3OC)C(=O)C12` (stereo not given), the activation was 20.8% (active).
The figure for `O=C(CSc1nc2c(c(=O)[nH]1)CCCC2)N1CCCCC1` is 0.8%; for `Cc1nn(Cc2ccccc2)c(C)c1C(=O)NCCCN1CCCC1=O` it is -0.1%; for `C=CCOc1ccc(/C=C/C(=O)OCC(=O)NCC2CCCO2)cc1` (stereo not given) it is -1.06%.
As to `CCOC(=O)CN1C(=O)C(O)(CC(=O)c2ccccn2)c2ccccc21` (stereo not given), the activation was 0.64%.
Regarding `Cc1cc2c(nc1C)CCCN2C`, the activation was 38.3% (active).
Regarding `CCCCc1cc(=O)oc2cc(C)cc(OCc3nn[nH]n3)c12`, the activation was 12.8% (active).
The same measure for `CCc1cc(=O)oc2cc(C)cc(OC(C)C(=O)O)c12` (stereo not given): 3.59%; for `COc1ccccc1NC(=O)C1=C(C)Nc2nnnn2C1c1cccc(Br)c1` (stereo not given): 0.58%; for `COc1ccccc1-n1c(C)nc2cc(C(=O)NCc3ccc4c(c3)OCO4)ccc21`: 0.53%.
The figure for `O=C(Nc1cccc(Cl)c1)OC1CC2CC1[C@H]1CCCCN1[C@H]2Cc1ccccc1` (stereo not given in full) is -0.47%; for `CCOC(=O)CSc1nc2c(c(=O)n(Cc3ccccc3Cl)c(=O)n2C)n1C` it is -0.44%.

Values taken from PubChem BioAssay AID652039 (The Scripps Research Institute Molecular Screening Center, 2013).
